Measured values taken from the supplement of paper PMC12067093, “Discovery and optimisation of a covalent ligand for TRIM25 and its application to targeted protein ubiquitination” (Chemical Science, 2025).
Of roughly 21,000 targets only a part is listed; those with the largest changes were picked by preference.

compound: Cc1cc(ccc1-c1ccccc1)C(=O)N1CCCN(CC1)C(=O)CCl [compound 10]; assay: probe-labelled cysteine peptide fold change vs DMSO (competition) (log2 fold change); higher = less target engagement (more negative = stronger competition); conditions: 50 µM; THP-1; incubation time: 4 h
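Also: competitive profiling in live THP-1 cells: cysteine peptides tagged with an iodoacetamide desthiobiotin (IA-DTB) probe, intensity after compound treatment relative to DMSO-treated cells.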

Chain of UniProt Q9BTV6 (Q9BTV6 whole entry, looked up): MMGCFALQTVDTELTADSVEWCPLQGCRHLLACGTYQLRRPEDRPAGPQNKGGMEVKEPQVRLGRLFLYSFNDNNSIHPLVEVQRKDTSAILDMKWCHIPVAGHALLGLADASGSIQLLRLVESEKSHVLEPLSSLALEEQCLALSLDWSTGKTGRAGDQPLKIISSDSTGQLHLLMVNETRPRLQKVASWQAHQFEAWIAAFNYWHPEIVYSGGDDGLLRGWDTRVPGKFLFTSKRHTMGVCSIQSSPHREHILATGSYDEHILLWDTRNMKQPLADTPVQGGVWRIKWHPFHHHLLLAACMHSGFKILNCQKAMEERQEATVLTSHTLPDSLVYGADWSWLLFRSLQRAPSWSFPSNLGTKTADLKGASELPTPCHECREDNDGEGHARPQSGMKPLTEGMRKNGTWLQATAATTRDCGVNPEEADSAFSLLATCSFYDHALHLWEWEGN
Chain of UniProt Q01780 (Q01780 whole entry, looked up): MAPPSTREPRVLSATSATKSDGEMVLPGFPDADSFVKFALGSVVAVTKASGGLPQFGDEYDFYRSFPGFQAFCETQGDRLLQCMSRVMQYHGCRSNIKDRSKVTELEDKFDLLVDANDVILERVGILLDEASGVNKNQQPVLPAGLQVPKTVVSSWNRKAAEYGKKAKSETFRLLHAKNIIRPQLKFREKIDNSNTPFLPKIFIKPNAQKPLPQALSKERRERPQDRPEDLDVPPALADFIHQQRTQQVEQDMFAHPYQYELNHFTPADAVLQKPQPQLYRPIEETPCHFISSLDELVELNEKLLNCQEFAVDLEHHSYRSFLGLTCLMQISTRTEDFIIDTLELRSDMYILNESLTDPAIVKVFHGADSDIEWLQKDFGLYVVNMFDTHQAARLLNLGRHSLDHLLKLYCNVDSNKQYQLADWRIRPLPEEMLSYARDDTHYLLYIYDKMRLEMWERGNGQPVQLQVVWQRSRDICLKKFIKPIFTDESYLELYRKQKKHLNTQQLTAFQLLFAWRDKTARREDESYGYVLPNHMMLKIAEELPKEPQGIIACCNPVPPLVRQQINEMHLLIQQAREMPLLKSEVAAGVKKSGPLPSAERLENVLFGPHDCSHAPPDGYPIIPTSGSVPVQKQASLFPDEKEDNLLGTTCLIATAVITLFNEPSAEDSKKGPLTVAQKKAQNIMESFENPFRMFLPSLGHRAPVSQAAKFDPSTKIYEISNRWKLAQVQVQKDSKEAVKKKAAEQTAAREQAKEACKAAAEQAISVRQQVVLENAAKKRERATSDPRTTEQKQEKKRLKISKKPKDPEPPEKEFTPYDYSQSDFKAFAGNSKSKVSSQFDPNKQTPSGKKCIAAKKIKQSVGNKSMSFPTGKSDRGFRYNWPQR
Chain of UniProt O15287 (O15287 whole entry, looked up): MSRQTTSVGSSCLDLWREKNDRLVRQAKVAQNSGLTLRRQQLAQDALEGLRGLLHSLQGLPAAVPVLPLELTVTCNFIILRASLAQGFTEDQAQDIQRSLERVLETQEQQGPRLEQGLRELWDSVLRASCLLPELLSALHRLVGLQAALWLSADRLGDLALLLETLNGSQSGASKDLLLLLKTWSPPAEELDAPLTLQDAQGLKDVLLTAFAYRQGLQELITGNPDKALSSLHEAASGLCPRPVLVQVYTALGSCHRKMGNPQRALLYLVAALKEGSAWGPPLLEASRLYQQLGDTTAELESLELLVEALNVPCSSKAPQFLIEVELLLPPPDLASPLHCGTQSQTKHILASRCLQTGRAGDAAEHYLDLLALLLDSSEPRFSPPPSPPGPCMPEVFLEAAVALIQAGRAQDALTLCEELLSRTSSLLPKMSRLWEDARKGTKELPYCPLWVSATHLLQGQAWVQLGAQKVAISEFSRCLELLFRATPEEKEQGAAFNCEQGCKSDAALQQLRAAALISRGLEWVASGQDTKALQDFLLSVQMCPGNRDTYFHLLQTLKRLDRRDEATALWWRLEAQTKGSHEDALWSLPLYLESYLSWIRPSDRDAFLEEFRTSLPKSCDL
Chain of UniProt O95163 (O95163 whole entry, looked up): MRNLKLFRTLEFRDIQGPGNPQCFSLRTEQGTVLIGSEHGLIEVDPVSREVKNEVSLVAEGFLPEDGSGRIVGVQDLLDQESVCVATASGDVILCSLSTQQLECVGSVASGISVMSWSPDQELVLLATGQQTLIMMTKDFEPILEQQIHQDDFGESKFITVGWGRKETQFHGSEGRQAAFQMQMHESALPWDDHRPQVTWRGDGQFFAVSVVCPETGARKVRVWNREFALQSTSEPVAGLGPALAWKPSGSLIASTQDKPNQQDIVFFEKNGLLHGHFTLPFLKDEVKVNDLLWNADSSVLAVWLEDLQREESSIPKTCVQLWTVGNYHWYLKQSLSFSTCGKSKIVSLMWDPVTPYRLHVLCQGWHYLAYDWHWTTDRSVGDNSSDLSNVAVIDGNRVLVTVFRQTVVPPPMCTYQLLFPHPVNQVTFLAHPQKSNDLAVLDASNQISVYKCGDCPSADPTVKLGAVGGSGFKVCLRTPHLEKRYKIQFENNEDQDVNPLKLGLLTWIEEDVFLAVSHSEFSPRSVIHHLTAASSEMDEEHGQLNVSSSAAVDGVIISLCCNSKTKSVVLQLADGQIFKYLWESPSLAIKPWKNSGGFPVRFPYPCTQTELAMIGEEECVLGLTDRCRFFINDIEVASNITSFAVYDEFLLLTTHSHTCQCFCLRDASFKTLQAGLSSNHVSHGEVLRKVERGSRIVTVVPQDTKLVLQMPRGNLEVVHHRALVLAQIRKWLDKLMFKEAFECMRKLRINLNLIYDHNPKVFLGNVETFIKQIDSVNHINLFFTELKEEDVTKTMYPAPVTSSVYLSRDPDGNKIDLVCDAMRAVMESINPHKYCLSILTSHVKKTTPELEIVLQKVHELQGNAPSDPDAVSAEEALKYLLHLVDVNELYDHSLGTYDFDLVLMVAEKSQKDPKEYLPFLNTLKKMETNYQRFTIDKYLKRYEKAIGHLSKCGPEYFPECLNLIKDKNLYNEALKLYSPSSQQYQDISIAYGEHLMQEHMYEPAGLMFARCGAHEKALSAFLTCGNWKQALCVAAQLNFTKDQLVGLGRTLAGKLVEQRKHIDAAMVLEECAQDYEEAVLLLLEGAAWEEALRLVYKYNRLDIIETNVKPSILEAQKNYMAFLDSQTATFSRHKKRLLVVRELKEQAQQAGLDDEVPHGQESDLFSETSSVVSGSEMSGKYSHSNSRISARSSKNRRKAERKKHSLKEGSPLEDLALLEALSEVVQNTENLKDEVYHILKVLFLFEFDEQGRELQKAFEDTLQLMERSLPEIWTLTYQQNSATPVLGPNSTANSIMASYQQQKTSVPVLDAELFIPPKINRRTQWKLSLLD
Chain of UniProt Q5VTE0 (Q5VTE0 whole entry, looked up): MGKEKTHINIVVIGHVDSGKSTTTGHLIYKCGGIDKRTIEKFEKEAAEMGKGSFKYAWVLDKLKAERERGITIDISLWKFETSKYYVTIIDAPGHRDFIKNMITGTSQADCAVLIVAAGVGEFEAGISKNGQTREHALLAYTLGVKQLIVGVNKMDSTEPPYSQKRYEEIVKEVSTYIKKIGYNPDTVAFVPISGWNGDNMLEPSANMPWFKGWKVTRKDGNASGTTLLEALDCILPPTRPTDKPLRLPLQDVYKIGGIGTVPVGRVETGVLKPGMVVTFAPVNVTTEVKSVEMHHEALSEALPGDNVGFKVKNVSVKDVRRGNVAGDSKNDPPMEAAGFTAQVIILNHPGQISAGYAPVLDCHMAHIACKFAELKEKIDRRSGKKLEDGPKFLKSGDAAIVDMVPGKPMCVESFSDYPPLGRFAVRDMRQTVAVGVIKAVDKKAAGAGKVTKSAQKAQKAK
Chain of UniProt Q13409 (Q13409 whole entry, looked up): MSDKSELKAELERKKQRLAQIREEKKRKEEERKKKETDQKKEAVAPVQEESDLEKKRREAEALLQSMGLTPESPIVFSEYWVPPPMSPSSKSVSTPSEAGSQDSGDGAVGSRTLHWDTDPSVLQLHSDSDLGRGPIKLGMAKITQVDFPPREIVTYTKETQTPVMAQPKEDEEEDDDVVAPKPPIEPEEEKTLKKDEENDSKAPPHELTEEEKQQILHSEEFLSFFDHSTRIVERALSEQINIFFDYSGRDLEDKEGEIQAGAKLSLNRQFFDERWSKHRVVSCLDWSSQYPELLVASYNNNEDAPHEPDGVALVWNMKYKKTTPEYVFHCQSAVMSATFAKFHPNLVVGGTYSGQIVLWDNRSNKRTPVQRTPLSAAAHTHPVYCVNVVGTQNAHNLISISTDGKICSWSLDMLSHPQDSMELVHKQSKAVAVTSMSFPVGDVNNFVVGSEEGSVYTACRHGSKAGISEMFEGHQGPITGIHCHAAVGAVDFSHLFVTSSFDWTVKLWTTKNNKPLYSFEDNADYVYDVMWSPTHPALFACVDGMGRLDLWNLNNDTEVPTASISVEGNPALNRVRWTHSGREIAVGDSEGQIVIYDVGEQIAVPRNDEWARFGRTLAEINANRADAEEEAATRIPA
Chain of UniProt Q5RKV6 (Q5RKV6 whole entry, looked up): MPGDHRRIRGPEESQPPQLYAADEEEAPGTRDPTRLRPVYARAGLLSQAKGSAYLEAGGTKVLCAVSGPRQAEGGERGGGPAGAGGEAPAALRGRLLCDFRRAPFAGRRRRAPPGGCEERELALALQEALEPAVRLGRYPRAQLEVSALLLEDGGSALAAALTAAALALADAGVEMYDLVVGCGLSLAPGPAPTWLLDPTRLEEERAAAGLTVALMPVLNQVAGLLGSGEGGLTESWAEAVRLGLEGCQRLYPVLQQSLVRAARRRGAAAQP
Chain of UniProt O95571 (O95571 whole entry, looked up): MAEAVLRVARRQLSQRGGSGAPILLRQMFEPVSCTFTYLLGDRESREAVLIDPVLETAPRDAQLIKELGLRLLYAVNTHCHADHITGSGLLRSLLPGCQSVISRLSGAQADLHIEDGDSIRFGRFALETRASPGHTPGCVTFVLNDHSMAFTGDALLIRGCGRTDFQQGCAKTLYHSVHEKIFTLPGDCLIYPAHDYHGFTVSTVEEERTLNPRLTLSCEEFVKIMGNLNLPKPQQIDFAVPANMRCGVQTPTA

Row | Target | probe-labelled cysteine peptide fold change
1 | ELP1_O95163_23_DIQGPGNPQCFSLR (UniProt O95163) | -0.213
2 | EXOSC1_Q9Y3B2_73_ETESQLLPDVGAIVTCK (UniProt Q9Y3B2) | 0.13
3 | DPH7_Q9BTV6_33_HLLACGTYQLR (UniProt Q9BTV6) | 0.078
4 | EXOSC1_Q9Y3B2_40_HGYIFSSLAGCLMK (UniProt Q9Y3B2) | -0.0583
5 | ELOVL5_Q9NYP7_61_NKQPFSCR (UniProt Q9NYP7) | -1.94
6 | EXOSC6_Q5RKV6_117_RAPPGGCEERELALALQEALEPAVR (UniProt Q5RKV6) | -1.04
7 | FANCG_O15287_417_AQDALTLCEELLSR (UniProt O15287) | 0.0425
8 | EEF1A1P5_Q5VTE0_363+370_GNVAGDSKNDPPMEAAGFTAQVIILNHPGQISAGYAPVLDCHMAHIACK (UniProt Q5VTE0) | -1.24
9 | DYNC1I2_Q13409_331_TTPEYVFHCQSAVMSATFAK (UniProt Q13409) | 0.418
10 | ERCC3_P19447_342_SGVIVLPCGAGK (UniProt P19447) | -1.63
11 | EZH2_Q15910_260_ELTEQQLPGALPPECTPNIDGPNAK (UniProt Q15910) | 0.256
12 | EXOSC10_Q01780_555_IAEELPKEPQGIIACCNPVPPLVR (UniProt Q01780) | -1.17
13 | FAM126A_Q9BYI3_401_ETTGESCK (UniProt Q9BYI3) | -1.16
14 | ETHE1_O95571_170_TDFQQGCAK (UniProt O95571) | -1.3
15 | EHMT1_Q9H9B1_1111_LLPEFNMAEPPLIFECNHACSCWR (UniProt Q9H9B1) | -0.282
